Laboratory results reported in PubChem BioAssay (Tox21).
“And” between values parts separate entries of the source, which are not always exact repeats. Equal values may be shown once. Inconclusive results are not listed. A call without a number means that no potency is given here. The source holds several records for some structures; these can differ, active in one and inactive in another. The source made the active and inactive calls. Calls follow the shape of the dose curve; as a rule, active = well fitted cell-killing curve with a large enough effect in the repeat runs; inconclusive = weak or mixed curves, or effect the other way; inactive = flat fitted curve, though single readings scatter.

test: qHTS assay to identify small molecule antagonists of the retinoid acid receptor (RAR) signaling pathway - cell viability counter screen (AID 1159551); settings: C3RL4 cells viability, ATP luminescence (CellTiter-Glo), 6 h; series mostly up to 92.4 µM; also: nearly all actives have a fitted effect of over 35% in size
Source text: U.S. Tox21 Program National Center for Advancing Translational Sciences [NCATS] NIH Chemical Genomics Center [NCGC] U.S. Environmental Protection Agency [EPA] National Institutes of Environmental Health Sciences [NIEHS] National Toxicology Program [NTP] U.S. Food and Drug Administration [FDA] Tox21 Assay Overview: All-trans Retinoic acid (atRA) is the potent natural metabolite of retinol and plays an important role in normal embryonic development and maintenance of cellular phenotype in adult animals. atRA is the activating ligand for the retinoic acid receptors (RARs) which form heterodimers with retinoid X receptors (RXRs) on the retinoic acid response element (RARE). Through activation of the RAR/RXRs nuclear receptors, atRA regulates the transcription of a large number of protein-coding genes and regulatory RNAs. Intracellular levels of atRA are controlled by the retinol signaling pathway (RSP) that regulates the biosynthesis and catabolism of atRA to maintain physiological levels. Chemicals that interfere with the RSP can cause abnormal intracellular levels of atRA and therefore are potential developmental toxicants. To assess compounds for the potential adverse effect on embryonic development through interfering with retinol signaling, a cell-based RARE luciferase reporter gene assay was used. C3RL4 cell line (OARSA/CFSAN/FDA, Laurel, MD) was used to screen Tox21 10K compound library for identifying inhibitors of the RSP. Also cytotoxicity was assessed by determining the viability of cells based on the quantitation of ATP.
Tox21 Assay Protocol Summary: C3RL4 cells were seeded at 1,000/well in 4 uL of assay medium into white solid 1,536-well tissue culture plates (Greiner Bio-One North America Inc. Monroe, NC) using a Multidrop Combi (Thermo Scientific, Waltham, MA) dispenser. After incubation at 37 C and 5% CO2 for an overnight, 23 nL of compounds dissolved in DMSO, positive control or DMSO only were transferred by a Pintool station (Kalypsys, San Diego, CA). One ul of 1 uM (final concentration) of Retinol was added right after the compound addition by using a Flying Reagent Dispenser (FRD) (Aurora Discovery, San Diego, CA). After 6 hr incubation at 37 C and 5% CO2, 5 uL of CellTiter-Glo reagent (Promega Corporation, Madison, WI) was added to each assay plate using an FRD. Luminescence was quantified on a ViewLux plate reader (PerkinElmer, Waltham, MA) after 30 min incubation at room temperature.
Potency is read from the fitted curve at half-maximal effect.

Question: With `CNC(=O)Oc1cccc2c1OC(C)(C)C2` as the compound, how does the Potency read?
Answer: inactive

Question: Which Potency does the source give for `CCC[CH2][Sn]([Cl])([CH2]CCC)[CH2]CCC` here?
Answer: 3.86 µM (active) and 8.63 µM (active)

Question: With `Cc1cccc(N=Nc2ccc(N(C)C)cc2)c1` as the compound, how does the Potency read?
Answer: inactive

Question: For `C=CC(Cl)CCl` (stereo not given), which Potency is on record?
Answer: inactive

Question: With `O=C1CCCO1` as the compound, how does the Potency read?
Answer: inactive

Question: For `COP(=O)(NC(C)=O)SC` (stereo not given), which Potency is on record?
Answer: inactive

Question: With `C=C(C)C#N` as the compound, how does the Potency read?
Answer: inactive

Question: Which Potency does the source give for `CC(O)CN(CC(C)O)CC(C)O` (stereo not given) here?
Answer: inactive

Question: Which Potency does the source give for `S=c1[nH]c2ccccc2[nH]1` here?
Answer: inactive

Question: For `CNC(=O)CSP(=S)(OC)OC`, which Potency is on record?
Answer: inactive

Question: Which Potency does the source give for `C[N+](C)(C)C` here?
Answer: inactive

Question: For `CCCCC(C#N)(Cn1cncn1)c1ccc(Cl)cc1` (stereo not given), which Potency is on record?
Answer: inactive

Question: Which Potency does the source give for `O=S(=O)(O)C(F)(F)C(F)(F)C(F)(F)C(F)(F)C(F)(F)C(F)(F)C(F)(F)C(F)(F)F` here?
Answer: inactive

Question: With `CC(C)CON=O` as the compound, how does the Potency read?
Answer: inactive

Question: For `C[N+](C)(C)CC(=O)O`, which Potency is on record?
Answer: inactive

Question: For `c1ccc(C2CO2)cc1` (stereo not given), which Potency is on record?
Answer: inactive

Question: Which Potency does the source give for `c1ccc2c(c1)Nc1ccccc1S2` here?
Answer: inactive

Question: Which Potency does the source give for `COC(=O)Nc1nc2ccccc2[nH]1` here?
Answer: inactive

Question: For `CCOP(=O)(O)OCC` (tested in a mixture with another compound), which Potency is on record?
Answer: inactive and 60.6 µM (active)

Question: Which Potency does the source give for `[CH3][Sn]([Cl])([Cl])[Cl]` here?
Answer: inactive

Question: Which Potency does the source give for `CCCCCCCCCc1ccc(O)cc1` here?
Answer: inactive

Question: With `CCCCCCCCCCCCCl` as the compound, how does the Potency read?
Answer: inactive

Question: Which Potency does the source give for `O=C1Nc2ccc(Cl)cc2C(c2ccccc2)=NC1O` (stereo not given) here?
Answer: inactive

Question: For `Clc1cccc(Cl)c1`, which Potency is on record?
Answer: inactive

Question: With `O=NN(c1ccccc1)c1ccccc1` as the compound, how does the Potency read?
Answer: inactive

Question: Which Potency does the source give for `CN(C)P(=O)(N(C)C)N(C)C` here?
Answer: inactive

Question: Which Potency does the source give for `Clc1cccc(C(Cl)(Cl)Cl)n1` here?
Answer: inactive

Question: Which Potency does the source give for `CCCCSP(=O)(SCCCC)SCCCC` here?
Answer: inactive

Question: For `CC(C)=CC1C(C(=O)OCc2cccc(Oc3ccccc3)c2)C1(C)C` (stereo not given), which Potency is on record?
Answer: inactive

Question: Which Potency does the source give for `CCCCOCCOC(C)=O` here?
Answer: inactive

Question: Which Potency does the source give for `O=[N+]([O-])c1ccc(Nc2ccccc2)cc1` here?
Answer: inactive

Question: Which Potency does the source give for `CC(C)Nc1nc(Cl)nc(NC(C)C)n1` here?
Answer: inactive

Question: With `O=C(O)CF` as the compound, how does the Potency read?
Answer: inactive

Question: For `N#Cc1nn(-c2c(Cl)cc(C(F)(F)F)cc2Cl)c(N)c1S(=O)C(F)(F)F` (stereo not given), which Potency is on record?
Answer: inactive

Question: For `COc1ccc(C=O)cc1OC`, which Potency is on record?
Answer: inactive

Question: With `C=CC(=O)OCC(CC)(COC(=O)C=C)COC(=O)C=C` as the compound, how does the Potency read?
Answer: inactive

Question: For `CN(C)c1nc(=O)n(C2CCCCC2)c(=O)n1C`, which Potency is on record?
Answer: inactive

Question: With `O=[N+]([O-])/N=C1\NCCN1Cc1ccc(Cl)nc1` as the compound, how does the Potency read?
Answer: inactive

Question: For `CCC/C=N/O`, which Potency is on record?
Answer: inactive

Question: For `CCC1(c2ccc(N)cc2)CCC(=O)NC1=O` (stereo not given), which Potency is on record?
Answer: inactive
